The list is not random: actives were taken first. Their share in the collection is about 2.8%.
Pol eta inh-1: blocks human DNA polymerase eta activity; Q9Y253; recombinant Pol eta, fluorescent DNA replication assay; Potency, µM (series often up to 114 µM), most hits filed as inhibitors; actives 1.2% (n = 390,000)
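Pol eta at 10 nM preincubated with compounds 15 min at room temperature; reaction started with fluorescent substrate (50 nM final) and read kinetically at 0 and 10 min.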
PI5P4K alpha inh: blocks human PI5P4K alpha kinase activity | P48426 | AID 652105 | actives 1.2% (n = 330,000) | max response, % | PI5P4Kalpha enzyme, ADP-Glo luminescence, 60 min; stronger effect = lower value; active = max response of -50% or lower; inconclusive = between -30% and -50%; inactive = -30% or higher; note: value at the top dose of about 77 µM
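PI5P4Kalpha ADP-Glo assay; 5 microM ATP final; 60 min RT reaction; HEPES pH 7.4/EGTA/CHAPS, 5% DMSO; controls lacking substrate or enzyme; luminescent end-point.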
Pol iota inh: blocks human DNA polymerase iota activity; Q9UNA4; Pol iota fluorescent replication assay, 10 min; Potency, µM (top dose mostly 115 µM), most hits filed as inhibitors; actives 1% (n = 390,000)
Target sequence (Q9UNA4 whole entry, looked up): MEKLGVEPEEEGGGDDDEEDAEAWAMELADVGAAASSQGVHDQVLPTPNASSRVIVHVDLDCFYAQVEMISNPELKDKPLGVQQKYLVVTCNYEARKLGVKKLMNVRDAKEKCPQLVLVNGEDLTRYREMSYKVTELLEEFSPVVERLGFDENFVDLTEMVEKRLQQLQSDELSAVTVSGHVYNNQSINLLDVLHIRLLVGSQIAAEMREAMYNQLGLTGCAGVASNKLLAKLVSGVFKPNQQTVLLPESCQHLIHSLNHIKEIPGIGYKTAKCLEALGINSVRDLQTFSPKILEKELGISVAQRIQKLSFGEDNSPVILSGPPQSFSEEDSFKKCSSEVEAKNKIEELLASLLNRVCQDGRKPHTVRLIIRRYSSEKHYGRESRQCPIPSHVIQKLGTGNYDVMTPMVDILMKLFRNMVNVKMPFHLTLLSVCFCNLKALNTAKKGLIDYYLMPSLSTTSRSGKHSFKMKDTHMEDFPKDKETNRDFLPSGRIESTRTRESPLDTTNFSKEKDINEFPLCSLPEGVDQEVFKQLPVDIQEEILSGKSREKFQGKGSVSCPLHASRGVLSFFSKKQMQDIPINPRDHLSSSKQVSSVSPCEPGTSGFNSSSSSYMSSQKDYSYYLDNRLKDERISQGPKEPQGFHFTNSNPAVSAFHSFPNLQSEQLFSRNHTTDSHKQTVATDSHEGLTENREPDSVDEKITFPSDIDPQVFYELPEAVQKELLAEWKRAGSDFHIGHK
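Fluorescent replication assay read twice, at 0 min and 10 min after adding 50 nM (final) substrate. Enzyme (10 nM) and compounds were first incubated 15 min at room temperature; enzyme-free buffer wells were negative controls.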
Pol kappa inh-1: DNA polymerase kappa (human) inhibition; Q9UBT6; purified Pol kappa, fluorescent DNA synthesis assay, 10 min; Potency, µM (top dose mostly 107 µM), usual class: inhibitors; actives 0.53% (n = 400,000)
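Readout: fluorescence, taken kinetically at 0 and 10 min. Conditions: 10 nM Pol kappa, 15 min RT compound preincubation, 50 nM substrate final. Controls: enzyme-free buffer wells.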
FEN1 inh: human FEN1 inhibition. Recombinant FEN1 flap cleavage, fluorescence, 15 min. actives 0.35% (n = 390,000). P39748. Potency, µM (titrated, usually from 114 µM), usual class: inhibitors; note: nearly all actives have a fitted effect of over 65% in size
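Concentration–response screening of FEN1 (10 nM): 15 min compound preincubation at room temperature, reaction started with 50 nM substrate and read at 0 and 15 min. Corrected, normalized data were fitted by a four-parameter Hill equation.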
POLB inh: DNA polymerase beta (human) inhibition; actives 1.3% (n = 340,000); Pol beta primer extension/strand displacement, fluorescence kinetic; P06746; AID 485314; Potency, µM (titrated, usually from 114 µM), hits mostly inhibitors
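Pol beta (10 nM) and compounds were preincubated 15 min at room temperature, then 50 nM substrate (final) started primer extension/strand displacement. Reads were taken at 0 and 10 min; concentration-response data were fitted to a four-parameter Hill equation.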
GALK inh confirm: galactokinase (human) inhibition, confirmation. actives 70% (n = 150). purified GALK, Kinase-Glo ATP depletion luminescence. shares compounds with Pol eta inh-1. Potency, µM (highest dose often 115 µM), usual class: inhibitors
Redox cycling: redox cycling activity in phenol red-HRP assay; shares compounds with Pol eta inh-1; Phenol red-HRP H2O2 redox cycling, absorbance 600 nm; Potency, µM (series often up to 115 µM), most hits filed as inhibitors; actives 40% (n = 150)
HEK293 viability: counter-screen for GALK inhibitors: HEK293 cell cytotoxicity; shares compounds with Pol eta inh-1; HEK-293 viability, ATP luminescence (CellTiter-Glo), 24/48 h; Potency, µM (doses to about 46.1 µM), most hits filed as inhibitors; actives 10% (n = 170); AID 2547
Pol kappa inh-2: confirmation of human DNA polymerase kappa inhibitors; shares compounds with Pol eta inh-1; purified Pol-kappa, fluorescent strand-displacement substrate; Potency, µM, hits mostly inhibitors; actives 76% (n = 920); AID 720501
Pol eta inh-2: Pol eta (human) inhibition, cherry-pick confirmation; shares compounds with Pol eta inh-1; Pol eta primer extension, TAMRA/BHQ fluorescence, 10 min; Potency, µM, most hits filed as inhibitors; actives 64% (n = 2,600)
Large screens that a line does not name were inactive (follow-up assays come after a bar, where shown). Unless noted, calls come from the whole dose curve; as a rule, active = well fitted curve in the direction sought with a large enough effect; inconclusive = small, poorly fitted or top-dose-only effect, or another doubt; inactive = no such curve, though single readings can be large; an effect the other way counts as inactive or inconclusive.

Cc1ccc(C(=O)Nc2nc(-c3ccco3)c(-c3ccco3)s2)o1	Pol eta inh-1 14µM, PI5P4K alpha inh inconclusive, Pol iota inh inconclusive, FEN1 inh inconclusive (no result: POLB inh) | Pol kappa inh-2 15 | Pol eta inh-2 60
COc1ccc(C(=O)N/C(=C\c2cn(S(=O)(=O)N(C)C)c3ccccc23)C(=O)NCCN2CCOCC2)cc1	none
O=C(O)c1ccc(-n2ncc(Cl)c(Cl)c2=O)cc1	Pol eta inh-1 22.4µM (no result: Pol iota inh, Pol kappa inh-1, FEN1 inh, POLB inh) | Pol kappa inh-2 29.9 | Pol eta inh-2 47.8
Cc1oc2cc3oc(=O)c(CC(=O)N[C@@H](C)C(=O)NC(Cc4ccc(Cl)cc4)C(=O)O)c(C)c3cc2c1C (stereo partly specified)	none
CC(NC(=O)Cc1ccc(S(=O)(=O)N2CCOCC2)s1)c1ccc(Cl)c(Cl)c1 (stereo unspecified)	none (no result: POLB inh)
COc1cc2nc(N3CCOCC3)nc(NC3CCN(Cc4ccccc4)CC3)c2cc1OC	none (no result: Pol eta inh-1, PI5P4K alpha inh, POLB inh)
O=C(Cc1cccs1)N=Nc1c(O)[nH]c2ccccc12	none
COP(=O)(OC)c1ccc(NCc2cc(O)ccc2O)cc1	Pol eta inh-1 10µM, Pol iota inh 10µM, Pol kappa inh-1 inconclusive, FEN1 inh 79.4µM (no result: POLB inh) | Pol eta inh-2 47.8
COc1ccc(C)cc1NC(=O)C(=O)NCC(c1cccnc1)N1CCN(c2ccccc2F)CC1 (stereo unspecified)	none (no result: PI5P4K alpha inh)
CCOc1cc(C(=O)Nc2c(NC)c3ccccc3oc2=O)cc(OCC)c1OCC	none (no result: PI5P4K alpha inh)
COc1ccc(Cl)cc1NC(=O)c1c(NCc2ccc(C)o2)sc2c1CCCC2	Pol eta inh-1 50.1µM, Pol iota inh inconclusive (no result: PI5P4K alpha inh) | Pol eta inh-2 inconclusive
COc1ccc(-n2ccn(Cc3ccccc3C)c(=O)c2=O)cc1	none (no result: PI5P4K alpha inh)
Cc1ccc(OCCC(=O)OCC(=O)NC2CCS(=O)(=O)C2)cc1 (stereo unspecified)	none (no result: POLB inh)
Cc1ccc(S(=O)(=O)N2[C@@H](c3ccc(Br)cc3)C(C(=O)O)=CC[C@H]2c2ccc(Cl)c(Cl)c2)cc1	Pol eta inh-1 89µM, FEN1 inh inconclusive (no result: POLB inh) | Pol kappa inh-2 inconclusive
Cc1nn(CCc2nn[nH]n2)c2nc(-c3ccc(C4CCCCC4)cc3)cc(C(F)(F)F)c12	Pol eta inh-1 44.7µM, FEN1 inh inconclusive, POLB inh inconclusive | Pol eta inh-2 inconclusive
COc1cc2ccccc2cc1C(=O)NC(=S)Nc1ccc(C(=O)O)cc1	Pol eta inh-1 50.1µM, FEN1 inh inconclusive | Pol eta inh-2 inconclusive
O=C(c1cnccn1)N1CCC2(CC1)CN(Cc1cc(C(F)(F)F)cc(C(F)(F)F)c1)C2	none (no result: Pol eta inh-1, PI5P4K alpha inh, Pol iota inh, FEN1 inh, POLB inh)
COc1cc2ccccc2cc1C(=O)NC(=S)Nc1cccc(C(=O)O)c1	Pol eta inh-1 44.7µM, Pol iota inh inconclusive, FEN1 inh inconclusive, POLB inh 28.2µM | Pol eta inh-2 inconclusive
O=C(O)CCc1nnc(SCC(=O)Nc2ccc(Cl)c(C(F)(F)F)c2)[nH]c1=O	none | GALK inh confirm inconclusive | Redox cycling inactive | HEK293 viability inactive
C[C@@H]1Cc2c(O)c(O)cc(O)c2C(=O)O1	Pol eta inh-1 22.4µM, Pol iota inh inconclusive, Pol kappa inh-1 79.4µM, FEN1 inh 56.2µM, POLB inh 2.82µM | Pol eta inh-2 67.5
Cc1ccc2c(=O)c(C(=O)c3ccc(Cl)cc3)cn(CC(=O)Nc3ccc4c(c3)OCCO4)c2n1	none (no result: PI5P4K alpha inh)
CC1CCN(S(=O)(=O)c2nnc(NC(=O)c3cccc(Br)c3)s2)CC1	none (no result: PI5P4K alpha inh)
COc1ccc(Cn2cc(C(=O)c3ccc(C)c(C)c3)c(=O)c3ccccc32)cc1	POLB inh inconclusive (no result: PI5P4K alpha inh)
S=c1[nH]nc(-c2cc(-c3ccccc3)n[nH]2)n1/N=C/C(Br)=C/c1ccccc1	Pol eta inh-1 50.1µM, PI5P4K alpha inh inconclusive, Pol iota inh 22.4µM, FEN1 inh inconclusive, POLB inh 12.6µM | Pol kappa inh-2 67
CC(=O)COC(=O)C1CCN(S(=O)(=O)c2cc([N+](=O)[O-])ccc2Cl)CC1	Pol eta inh-1 31.6µM, PI5P4K alpha inh -52.8, Pol iota inh inconclusive, Pol kappa inh-1 inconclusive, POLB inh 28.2µM | Pol eta inh-2 inconclusive
Cc1cccc(C)c1CC(=O)N1CCOCC1	none
Cc1nc(CSc2ccc(Cl)cc2)cc(N2CCOCC2)n1	none
COC(=O)c1c(N)[nH]c(C(=O)c2ccccc2)c1-c1ccccc1Br	none (no result: Pol eta inh-1, Pol iota inh, Pol kappa inh-1, FEN1 inh, POLB inh)
CC1(CC(=O)N/N=C/c2cc([N+](=O)[O-])c(O)cc2O)OCCO1	Pol eta inh-1 22µM, PI5P4K alpha inh -64, Pol iota inh inconclusive, Pol kappa inh-1 inconclusive, POLB inh 4.5µM | Pol eta inh-2 inconclusive
COc1ccc(-c2nn[nH]n2)cc1OC	none
COc1ccccc1NC(=O)CNc1ccc(F)c(Cl)c1	none
CC(=O)c1cccc(NC(=O)c2oc3c(c2C)-c2nn(Cc4ccc(Cl)cc4)cc2CC3)c1	none (no result: PI5P4K alpha inh)
CN(C)C(=O)CCc1nc2sc3c(c2c(=O)[nH]1)CCCC3	none
COc1cc(/C=C/C(=O)O)cc(S(=O)(=O)Nc2ccccc2C(=O)NCc2ccco2)c1OC	Pol eta inh-1 22.4µM, Pol iota inh inconclusive, Pol kappa inh-1 inconclusive (no result: POLB inh) | Pol eta inh-2 inconclusive
N=C1/C(=C\c2ccc(OC(=O)c3ccc(F)cc3)cc2)C(=O)N=C2SC(N3CCCC3)=NN12	Pol eta inh-1 56µM | Pol kappa inh-2 67
CC[C@]12c3[nH]c4ccccc4c3CCN1C(=O)C(CC(=O)NCc1ccco1)C[C@@H]2C(=O)N1CCN(C(=O)c2ccco2)CC1 (stereo partly specified)	none (no result: POLB inh)
CC(=O)Oc1cccc(/C=c2\sc3nc(-c4ccco4)nn3c2=O)c1	Pol eta inh-1 12.6µM, Pol iota inh inconclusive, Pol kappa inh-1 inconclusive, POLB inh 22.4µM | Pol eta inh-2 47.8
COc1ccccc1CNC(=O)c1ccc2c(c1)nnn2C1CCCC1	none (no result: PI5P4K alpha inh)
